Test results reported in PubChem BioAssay AID1159580 (chemical genetic matrix, 2015).
About 2,000 (36%) of roughly 5,500 compounds were called active. About 18% were inconclusive and are not listed. Rule as the data show it: active = normalized growth mostly below about 0.91 (no sharp cut-off); inconclusive = no clear call, values can overlap the other calls; inactive = mostly above about 0.92. This is one part of the list.

Experiment: chemical genetic growth profiling, strain panel (AID 1159580);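 also: tested at 20 µM; growth read once vehicle control cultures reached saturation at 30 °C; 1 = growth at the plate median or of vehicle wells; lower values mean less growth of the strain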
Settings: S. cerevisiae deletion strains, growth OD

Measured: normalized growth

O=C(O[C@@H]1Cc2c(O)cc(O)cc2O[C@@H]1c1cc(O)c(O)c(O)c1-c1c([C@H]2Oc3cc(O)cc(O)c3C[C@H]2O)cc(O)c(O)c1O)c1cc(O)c(O)c(O)c1
active: locus YAL013W, strain DEP1, hits give low values 0.0787 | locus YBR229C, strain ROT2, hits give low values 0.387 | locus YBR231C, strain swc5, hits give low values 0.873 | locus YCL029C, strain bik1, hits give low values 0.643 | locus YDL035C, strain GPR1, hits give low values 0.0755 | locus YDL074C, strain BRE1, hits give low values 0.204 | locus YDL101C, strain DUN1, hits give low values 0.113 | locus YDL134C, strain PPH21, hits give low values 0.09 | locus YDL192W, strain arf1, hits give low values 0.553 | locus YDR069C, strain doa4, hits give low values 0.893 | locus YDR101C, strain arx1, hits give low values 0.772 | locus YDR159W, strain sac3, hits give low values 1.14 [resistant] | locus YDR162C, strain NBP2, hits give low values 0.0726 | locus YDR318W, strain mcm21, hits give low values 0.61 | locus YDR388W, hits give low values 0.737 | locus YDR502C, strain sam2, hits give low values 0.362 | locus YER015W, strain faa2, hits give low values 0.892 | locus YER155C, strain BEM2, hits give low values 0.523 | locus YER167W, strain BCK2, hits give low values 0.295 | locus YGL086W, strain mad1, hits give low values 0.308 | locus YGL248W, strain PDE1, hits give low values 0.146 | locus YGR078C, strain PAC10, hits give low values 0.414 | locus YGR135W, strain pre9, hits give low values 0.429 | locus YGR229C, strain SMI1, hits give low values 0.0837 | locus YGR252W, strain gcn5, hits give low values 0.516 | locus YHR027C, strain rpn1, hits give low values 0.911 | locus YHR030C, strain SLT2, hits give low values 0.219 | locus YHR079C, strain IRE1 (second series), hits give low values 0.626 | locus YHR094C, strain hxt1, hits give low values 0.888 | locus YHR129C, strain ARP1, hits give low values 0.205 | locus YHR200W, strain rpn10, hits give low values 0.569 | locus YIL066C, strain RNR3, hits give low values 0.0703 | locus YIL073C, strain SPO22, hits give low values 0.15 | locus YIR030C, strain dcg1, hits give low values 0.863 | locus YJL095W, strain BCK1, hits give low values 0.107 | locus YJL134W, strain LCB3, hits give low values 0.432
inactive: locus YAL021C, strain ccr4, hits give low values 0.962 | locus YAL026C, strain drs2, hits give low values 0.965 | locus YAL030W, strain snc1, hits give low values 1.01 | locus YBL061C, strain skt5, hits give low values 0.997 | locus YBR009C, strain hhf1, hits give low values 0.979 | locus YBR021W, strain FUR4, hits give low values 1.03 | locus YBR023C, strain chs3, hits give low values 0.936 | locus YBR171W, strain sec66, hits give low values 1.02 | locus YBR279W, strain paf1, hits give low values 0.978 | locus YCL011C, strain gbp2, hits give low values 0.988 | locus YCL016C, strain dcc1, hits give low values 0.988 | locus YCL061C, strain MRC1, hits give low values 0.993 | locus YCL069W, strain vba3, hits give low values 1.01 | locus YCR088W, strain abp1, hits give low values 1.03 | locus YDL005C, strain med2, hits give low values 1.03 | locus YDL040C, strain nat1, hits give low values 1 | locus YDL185W, strain tfp1, hits give low values 0.928 | locus YDR001C, strain nth1, hits give low values 1.03 | locus YDR137W, strain rgp1, hits give low values 0.984 | locus YDR195W, strain ref2 1.07 | locus YDR297W, strain sur2, hits give low values 0.981 | locus YDR334W, strain swr1, hits give low values 0.985 | locus YDR335W, strain msn5, hits give low values 0.979 | locus YDR392W, strain spt3, hits give low values 1.02 | locus YEL003W, strain gim4, hits give low values 0.968 | locus YEL037C, strain rad23, hits give low values 1 | locus YEL061C, strain CIN8 (second series), hits give low values 1.02 | locus YER016W, strain bim1, hits give low values 1.01 | locus YER110C, hits give low values 0.992 | locus YER111C, strain swi4, hits give low values 0.963 | locus YER155C, strain BEM2 (second series), hits give low values 1.03 | locus YFR010W, strain ubp6, hits give low values 0.986 | locus YGL078C, strain dbp3, hits give low values 0.983 | locus YGL167C, strain pmr1, hits give low values 1 | locus YGL173C, strain kem1, hits give low values 0.961 | locus YGL227W, strain vid30, hits give low values 1.04 | locus YGL240W, strain doc1, hits give low values 1.09 | locus YGL253W, strain hxk2, hits give low values 1.01 | locus YHR013C, strain ard1, hits give low values 0.937 | locus YHR142W, strain chs7, hits give low values 0.969 | locus YIL125W, strain kgd1, hits give low values 1.02 | locus YJL092W, strain hpr5, hits give low values 1.03 | locus YJL095W, strain BCK1 (second series), hits give low values 0.991 | locus YJL115W, strain asf1, hits give low values 1.03 | locus YJL129C, strain trk1, hits give low values 1.06 | locus YJL154C, strain vps35, hits give low values 1.02 | locus YJL164C, strain tpk1, hits give low values 0.941 | locus YJL166W, strain qcr8, hits give low values 0.984 | locus YJL168C, strain set2, hits give low values 0.934
